Data on 40 compounds can be found in PubChem BioAssay (EPA / NIEHS).

Activity calls are given as the source filed them. The calls were made as follows: active = hit-call score of the fitted dose curve at least 0.9, where 1 is the maximum; inactive = score below 0.9.

This assay is described as follows: APR_HepG2_P-H2AX_1hr: Apredica 1-hour HepG2 Assay for H2AX Phosphorylation (AID 2282673). The following applies: high-content imaging, actives raise or lower the signal. As for the experimental part:
APR_HepG2_1hr is a cell-based, multiplexed-readout assay that uses HepG2, a human liver cell line, with measurements taken at 1 hour after chemical dosing in a 384-well plate.APR_HepG2_P-H2AX_1hr is one of 10 assay component(s) measured or calculated from the APR_HepG2_1hr assay. It is designed to make measurements of dna content, a form of viability reporter, as detected with fluorescence intensity signals by HCS Fluorescent Imaging technology.Data from the assay component APR_HepG2_P-H2AX_1hr was analyzed into 1 assay endpoint. This assay endpoint, APR_HepG2_P-H2AX_1hr, was analyzed with bidirectional fitting relative to DMSO as the negative control and baseline of activity. Using a type of viability reporter, measures of protein for gain or loss-of-signal activity can be used to understand the signaling at the pathway-level as they relate to the gene . Furthermore, this assay endpoint can be referred to as a primary readout, because this assay has produced multiple assay endpoints where this one serves a signaling function. To generalize the intended target to other relatable targets, this assay endpoint is annotated to the dna binding intended target family, where the subfamily is cellular response to DNA damage stimulus.
Cells were treated with dimethyl sulfoxide (DMSO) as a solvent control at a final concentration of 0.5% v/v or with compounds in DMSO with a resulting final DMSO concentration of 0.5% v/v. Compound treatment was done at concentrations of 0.39, 0.78, 1.56, 3.12, 6.24, 12.5, 25, 50, 100, and 200 uM in duplicate on each plate. Cells were treated with compounds for 1, 24, or 72 hr. Carbonyl […] m-chloro-phenylhydrazone (CCCP) and taxol were used as positive controls for mitochondrial function and cytoskeletal stability, respectively; DMSO served as the negative control for this experiment. Cells were fixed by the direct addition of 50 uL formaldehyde in Hank's Balanced Salt Solution (HBSS) to a final concentration of 3.7%. After incubation in the fixation medium for 30 min at room temperature (293-298 K), cells were rinsed twice with HBSS and treated with cell permeabilization buffer (16 uL of 0.5% Triton X-100) for 10 min at room temperature (293-298 K) before labeling. For mitochondrial membrane potential and mitochondrial measurements, pre-fixed cells were incubated with 50 uL of MitoTracker Red CMXRos (Invitrogen) at a concentration of 250 nM for 30 min before fixation. In the remaining cases, post-fixed cells were labeled by incubation with a multiplexed mixture of primary antibodies in HBSS for 60 min at room temperature (293-298 K) to detect immunoreactivity of c-Jun (1:500), phospho-histone H3 (1:100), phospho-histone H2A.x (1:200), p53 (1:400), alpha-tubulin (1:200) and Hoechst 33342 (2 ug/mL). Cells were labeled for multiplexed imaging on two separate plates: a) Hoechst 33342, MitoTracker Red, phospho-histone H3, and alpha-tubulin, and b) Hoechst 33342, phospho-histone H2A.x, and c-Jun. A final rinse with HBSS (50 uL) was performed before analysis. The primary and secondary antibodies for the proteins were phospho-histone H3 (rabbit anti-phospho-histone H3 and FITC-donkey anti-rabbit IgG), phospho-histone H2A.x (mouse anti-phospho-histone H2A.x and FITC-donkey anti-mouse IgG), c-Jun (rabbit anti-phospho-c-Jun and Cy3-donkey anti-rabbit IgG), p53 (sheep anti-p53 and Cy5-donkey anti-sheep IgG), alpha-tubulin (mouse anti-alpha-tubulin and Cy5-donkey anti-mouse IgG). These antibodies are available as the CellCiphr HepG2 assay kit (Millipore).Digital images of each well were captured using a Cellomics ArrayScan VTI (Thermo Scientific Cellomics) (0.8 NA objective, 0.63x optical coupler, and XF-93 filter set) at 20x magnification. The images were acquired using the autofocus feature of the ArrayScan instrument, which entails the following steps. First, the camera focuses on channel 1 (Hoechst 33342), where nuclei are identified. Second, a Z offset of 1 um is used for capturing mitochondria (MitoTracker Red). […]
Regarding `C=CC1(C)OC(=O)N(c2cc(Cl)cc(Cl)c2)C1=O` (stereo not given), the result was inactive.
The result for `O=C(Nc1ccccc1)Nc1ccnc(Cl)c1` reads “inactive”; that for `CCNc1nc(Cl)nc(NCC)n1`, “inactive”.
The result for `C#CCOS(=O)OC1CCCCC1Oc1ccc(C(C)(C)C)cc1` (stereo not given) reads “inactive”.
The result for `CCOP(=S)(OCC)SCn1c(=O)oc2cc(Cl)ccc21` reads “inactive”; that for `CC(Oc1ccc(Cl)cc1Cl)C(=O)O` (stereo not given), “inactive”; that for `CO/C=C(/C(=O)OC)c1ccccc1Oc1cc(Oc2ccccc2C#N)ncn1`, “inactive”.
Turning to `CNC(=O)ON=CC(C)(C)SC`, the call was inactive.
The result for `CC(C)C1(C)N=C(c2nc3ccccc3cc2C(=O)O)NC1=O` (stereo not given) reads “inactive”; that for `COc1ccc(C(c2ccc(OC)cc2)C(Cl)(Cl)Cl)cc1`, “inactive”; that for `CCCCOC(=O)c1ccccc1C(=O)OCCCC`, “inactive”.
The result for `CC1=C(C(=O)Nc2ccccc2)SCCO1` reads “inactive”; that for `CCOc1cc(Oc2ccc(C(F)(F)F)cc2Cl)ccc1[N+](=O)[O-]`, “inactive”; that for `CC(C)(C)c1ccc(CSc2cnn(C(C)(C)C)c(=O)c2Cl)cc1`, “inactive”.
The result for `COC(=O)c1ccccc1C(=O)OC` reads “inactive”; that for `N#Cc1nn(-c2c(Cl)cc(C(F)(F)F)cc2Cl)c(N)c1S(=O)C(F)(F)F` (stereo not given), “inactive”; that for `Cc1c(F)c(F)c(COC(=O)C2C(/C=C(\Cl)C(F)(F)F)C2(C)C)c(F)c1F` (stereo not given), “inactive”.
In the case of `COc1nc(NC(C)C)nc(NC(C)C)n1`, the result was inactive.
The result for `CCCC1COC(Cn2cncn2)(c2ccc(Cl)cc2Cl)O1` (stereo not given) reads “inactive”; that for `C=CCC1=C(C)[C@@H](OC(=O)[C@@H]2[C@@H](C=C(C)C)C2(C)C)CC1=O`, “inactive”; that for `CC1COC(Cn2cncn2)(c2ccc(Oc3ccc(Cl)cc3)cc2Cl)O1` (stereo not given), “inactive”.
For the compound `Oc1ccccc1-c1ccccc1`, the outcome was inactive.
Take `COP(=S)(OC)Oc1nc(Cl)c(Cl)cc1Cl`: the result was inactive.
The result for `COc1nc(C)nc(NC(=O)NS(=O)(=O)c2ccccc2Cl)n1` reads “inactive”; that for `CCON=C(CC)C1=C(O)CC(c2c(C)cc(C)cc2C)CC1=O` (stereo not given), “inactive”.
The result for `CC(C)Oc1cc(-n2nc(C(C)(C)C)oc2=O)c(Cl)cc1Cl` reads “inactive”; that for `COC(=O)N(OC)c1ccccc1COc1ccn(-c2ccc(Cl)cc2)n1`, “inactive”.
The result for `OC(c1ccc(Cl)cc1)(c1cncnc1)c1ccccc1Cl` (stereo not given) reads “inactive”.
Take `COP(N)(=O)SC` (stereo not given): the call was inactive.
Regarding `C=CCC1=C(C)C(OC(=O)C2C(C=C(C)C)C2(C)C)CC1=O` (stereo not given), the compound was classed as inactive.
The result for `COC(=O)C=C(C)OP(=O)(OC)OC` reads “inactive”; that for `O=C(O)c1nc(Cl)ccc1Cl`, “inactive”; that for `Cc1cc(Cl)ccc1OCC(=O)O`, “inactive”.
The result for `COc1nc(C)nc(NC(=O)NS(=O)(=O)c2ccccc2CCC(F)(F)F)n1` reads “inactive”; that for `CNC(=S)S`, “inactive”; that for `CCNc1nc(Cl)nc(NC(C)C)n1`, “inactive”.
The result for `Cc1ccc(-c2c(Cl)nc(C#N)n2S(=O)(=O)N(C)C)cc1` reads “inactive”; that for `N#CC(CCc1ccc(Cl)cc1)(Cn1cncn1)c1ccccc1` (stereo not given), “inactive”.
Turning to `COc1cnc(OC)n2nc(NS(=O)(=O)c3c(OCC(F)F)cccc3C(F)(F)F)nc12`, the compound was called inactive.
Consider `CCCCNC(=O)n1c(NC(=O)OC)nc2ccccc21`, for which the compound was called inactive.
